27 molecules from PubChem BioAssay (NCATS) can be followed below.

Results filed as inconclusive are left out. Where a call stands in place of a potency, no number is given. A number with no mark means an inactive call. Active and inactive are the calls of the source. Calls follow the shape of the dose curve; as a rule, active = well fitted cell-killing curve with a large enough effect; inconclusive = small, poorly fitted or top-dose-only effect, or effect the other way; inactive = no such curve, though single readings can be large or run the other way.
Potency is read from the fitted curve at half-maximal effect.

This assay in a line: Viability qHTS for spleen associated tyrosine kinase inhibitor (SYKi) naive MV4-11 cells (AID 1963823). Also: nearly all actives have a fitted effect of over 40% in size. Conditions: MV4-11 AML viability, CellTiter-Glo luminescence, 72 h; series mostly up to 45 µM. The method, boiled down: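 CellTiter-Glo luminescence, 10 min room-temperature incubation, gave viability. Cells: naive MV4-11 (500/well), treated 72 hr at 37 C, 5% CO2.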
`CC(C)(O)C1=CCC23COC(C2)C(O)(C(=O)O)CCC13` (configuration not stated): the Potency result was “inactive”. As for `CC(=O)N1CCN([C@H]2CCN(C(=O)N(C)[C@H](C)c3cc(C(F)(F)F)cc(C(F)(F)F)c3)[C@@H](c3ccc(F)cc3C)C2)CC1`, the Potency is 14600 nM (active).

In the case of `CC1(C)CC[C@]2(C(=O)OC3OC(CO)C(O)C(O)C3O)CC[C@]3(C)C(=CCC4[C@@]5(C)CC[C@H](OC6OC(C(=O)O)C(O)C(OC7OC(CO)C(O)C(O)C7O)C6O)C(C)(C)C5CC[C@]43C)C2C1` (some centres not stated), the viability (% of control) is 77.3% [at 9.25 µM]. Still for that read-out and setting: under `CC(C)CC(=O)O[C@@H]1O[C@H](CO)[C@@H](O[C@H]2O[C@H](C)[C@@H](N[C@H]3C=C(CO)[C@@H](O[C@H]4O[C@H](CO)[C@@H](O[C@H]5O[C@H](CO)[C@@H](O[C@H]6O[C@H](CO)[C@@H](O)[C@H](O)[C@H]6O)[C@H](O)[C@H]5O)[C@H](O)[C@H]4O)[C@H](O)[C@H]3O)[C@H](O)[C@H]2O)[C@H](O)[C@H]1O` stands 82.5% [at 9.25 µM]. In the case of `CC1OC2O[C@H]3[C@@H](OCC(O)[C@H]3O)OC(=O)C34CCC(C)(C)CC3C3=CCC5C6(C)CC(O)C(OC7OC(CO)C(O)C(O)C7O[C@@H]7OC[C@H](OC(=O)CC(C)(O)CC(=O)OC1C(OC1OCC(O)C(O)C1O)C2O)[C@@H](O)[C@H]7O)C(C)(CO)C6CCC5(C)C3(C)CC4` (some centres not stated), the Potency is 8930 nM (active). For `COC(=O)c1cc(OC)c(O[C@@H]2O[C@@H](C)[C@H](O)[C@@H](O)[C@H]2O)c(OC)c1`, the Potency entry was “inactive”. For `Cc1cnc(NC(=O)Nc2cc(Br)c(C)cc2OCC2CNCCO2)cn1` (configuration not stated), the Potency was 731 nM (active). Take `CC(=O)c1c(O)cc2cccc3c2c1CC(C)(O)O3` (configuration not stated): the Potency entry is “inactive”. The same measure, in the same setting: under `C/C1=C\C[C@H](O[C@@H]2O[C@H](CO)[C@@H](O)[C@H](O)[C@H]2O)/C(C)=C/[C@H]2OC(=O)[C@H](C)[C@@H]2CC1` stands “inactive”. Still for that read-out and setting: under `COC(=O)c1ccnc(-c2cc(C(=O)Nc3ccc(C4(N)CC4)cc3)ccn2)c1` stands “inactive”; under `C#CCN(Cc1cc2c(=O)[nH]c(C)nc2cc1Br)c1ccc(C(=O)NCc2cccnc2)cc1`, “inactive”. Consider `CC1(CO)CC[C@]2(C(=O)O[C@@H]3O[C@H](CO)[C@@H](O)[C@H](O)[C@H]3O)CC[C@]3(C)C(=CCC4[C@@]5(C)C[C@H](O)[C@H](O[C@@H]6OC[C@@H](O)[C@H](O)[C@H]6O)[C@@](C)(CO)C5CC[C@]43C)C2C1` (some centres not stated), for which the viability (% of control) is 88.9% [at 9.25 µM]. As to `COc1cc2ncnc(Nc3cccc(O)c3)c2cc1OC`, the Potency was 411 nM (active). With `C=CC(C)(CCC=C(C)C)O[C@@H]1O[C@H](CO)[C@@H](O)[C@H](O)[C@H]1O` (some centres not stated), the Potency entry was “inactive”.

For `CCOC(=O)c1cnc2ccc(-c3cncc(NS(=O)(=O)c4ccccc4)c3)cn12`, the Potency is 326 nM (active). The same measure, in the same setting: under `CNC(=O)O[C@H]1COc2ccc(N3CCN(C4COC4)CC3)cc2[C@@H]1NC(=O)c1ccc(F)cc1` stands “inactive”; under `O=S(=O)(Nc1ccccn1)c1ccc(N=Cc2c(O)[nH]c3ccc4ncsc4c23)cc1`, 94.4 nM (active); under `CC#CC(=O)Nc1ccc2ncnc(Nc3cccc(Br)c3)c2c1`, 1460 nM (active). With `C[C@@H]1O[C@@H](O[C@H]2[C@H](O)[C@@H](O)[C@H](OC3CCC4(C)C5CCC(C)(C(CO)OC6OC(CO)C(O)C(O)C6O)CC5=CCC4C3(C)C)O[C@@H]2CO)[C@H](O)[C@H](O)[C@H]1O` (some centres not stated), the Potency result is “inactive”.

In the case of `O=C(/C=C/c1ccccc1O)O[C@@H]1O[C@H](CO)[C@@H](O)[C@H](O)[C@H]1O`, the Potency entry is “inactive”. Still for that read-out and setting: with `O=C(CC1CC(c2ccc(F)cc2F)=NO1)N1CCOCC1` (configuration not stated) the entry was “inactive”; with `CN1[C@@H]2CC[C@H]1CC(OC(=O)C(CO)c1ccccc1)C2` (some centres not stated), “inactive”; with `O=C(Cc1ccccc1)OC[C@H]1O[C@H](O[C@H]2O[C@H](CO)[C@@H](O)[C@H](O)[C@H]2O)[C@H](O)[C@@H](O)[C@@H]1O`, “inactive”. Same read-out and setting: under `O=c1cc[nH]c(=S)[nH]1` stands “inactive”. The same measure, in the same setting: with `COc1ccc(/C=C/C(=O)O[C@@H]2[C@@H](O)[C@H](C)O[C@@H](OC3C4C=COC(O[C@@H]5O[C@H](CO)[C@@H](O)[C@H](O)[C@H]5O)C4C4(CO)OC34)[C@@H]2O)cc1OC` (some centres not stated) the entry was “inactive”; with `O=C(/C=C/c1ccc(O)cc1)O[C@H]1[C@H](OC2CCCCC2O)O[C@H](CO)[C@@H](O)[C@@H]1O` (some centres not stated), “inactive”; with `COc1cc(C(=O)OCC2=CCC3C(C(=O)O)=COC(O[C@@H]4O[C@H](CO)[C@@H](O)[C@H](O)[C@H]4O)C23)ccc1O` (some centres not stated), “inactive”.
